Records with an inconclusive call do not appear. Entries that show only a call come without a potency. Active and inactive are the calls of the source. The call rests on the fitted dose curve; in most records, active means well fitted inhibition curve with a large enough effect; inconclusive means small, poorly fitted or top-dose-only effect; inactive means no such curve, though single readings can be large or run the other way.
Experiments:
[1] = test system: Zika virus NS2B-NS3 protease (unlinked complex); assay: Primary screen GU Rhodamine qHTS for Zika virus inhibitors: Unlinked NS2B-NS3 protease assay (AID 1347159); details: Recombinant ZIKV NS2B-NS3 protease, Rhodamine110 substrate fluorescence; series mostly up to 107 µM; further: nearly all actives have a fitted effect of over 60% in size
In short: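 Enzyme 25 nM in Tris-HCl pH 8.0 + 0.01% Tween 20; compounds up to 114 microM, 15 min RT dark; + Rhod110 substrate 1.5 microM; read t0 and 15 min; delta fluorescence → % inhibition → 4-parameter Hill fit.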

[2] = test system: Zika virus NS2B-NS3 protease (linked construct); assay: Primary screen NINDS Rhodamine qHTS for Zika virus inhibitors (AID 1347160); details: purified NS2B-NS3 protease, Rhodamine110 substrate fluorescence; series mostly up to 33.1 µM; further: nearly all actives have a fitted effect of over 55% in size
In short: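 Enzyme (25 nM, linked NS2B-NS3) was preincubated 15 min with compound in 10 mM Tris-HCl pH 8.0, 0.01% Tween 20. Rhodamine110 substrate (1.5 microM) was then added and fluorescence read at start and after 15 min.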

Fc1ccccc1-c1nc2ccn(Cc3ccc(-c4ccc(C(F)(F)F)cc4C(F)(F)F)nn3)cc-2n1
Potency [1]: inactive | Potency [2]: inactive

CSCC1OC(n2cnc3c(=O)[nH]cnc32)C(O)C1O (stereo not drawn)
Potency [1]: inactive | Potency [2]: inactive

CC1=C(CO)CC(C(C)C2CCC3C4CC=C5CC(OC6OC(COC7OC(CO)C(O)C(O)C7O)C(O)C(O)C6O)CC(O)C5(C)C4CCC23C)OC1=O (stereo not drawn)
Potency [1]: inactive | Potency [2]: inactive

C=CC(C)(O)CC/C=C(\C)C1CC=C(C)C(=O)O1 (stereo not drawn)
Potency [1]: inactive | Potency [2]: inactive
